This passage reports Potency results from PubChem BioAssay AID1345083 (National Center for Advancing Translational Sciences (NCATS), 2018).

Hit rate of the full screen: of about 94,000 compounds, about 6,200 (6.6%) were called active. About 31% were inconclusive and are not listed. Calls follow the shape of the dose curve; as a rule, active = well fitted inhibition curve with a large enough effect; inconclusive = small, poorly fitted or top-dose-only effect; inactive = flat fitted curve, though single readings scatter. Shown is part of a subset that was picked to be rich in actives. A call without a number means that no potency is given here.
Potency is read from the fitted curve at half-maximal effect.

The nature of this test: Cytotoxic Profiling in HEK 293 Cell Line of Diverse Libraries Using Quantitative High-Throughput Screening. Also: nearly all actives have a fitted effect of over 60% in size. As to conditions: HEK 293 viability, ATP luminescence (CellTiter-Glo), 48-72 h; series mostly up to 115 µM. An outline of the steps: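 Cytotoxicity was scored by loss of ATP-coupled luminescence (CellTiter-Glo) in HEK 293 cells. Compound treatment ran 48 or 72 hr at 37 degree Celsius, 5% CO2, 95% humidity.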
(In general: ATP-based viability assays read luminescence as a measure of living cells.)
For `O=C(NC1CC1)c1ccc(CC2CCN(C(=O)c3ccccn3)CC2)cc1`, the Potency result was “inactive”.
On to `CCOc1ccccc1C(=O)N1CCC(N2CC3CC(C2)[C@H]2CCCC(=O)N2C3)CC1` (some centres undefined), for which the Potency result is “inactive”.
With `O=S(=O)(c1ccccc1)N1CCN(c2ccnc3ccnn23)CC1` the entry was “inactive”.
With `CC1(C)[C@H](Cc2cc(-c3ccccc3)on2)C[C@@H]1NCC1CC1` the figure was 100 µM (active); with `Cc1nc(N2CCC(NC(=O)c3cnccn3)CC2)cc(C(F)(F)F)n1`, “inactive”.
With `O=C(c1cn[nH]c1-c1ccccc1)N1CCC2(CC1)CC(O)CCO2` (centres undefined) the entry was “inactive”; with `O=C(c1ccc(F)cc1)N1CCC(N2CC3CC(C2)[C@H]2CCCC(=O)N2C3)CC1` (some centres undefined), “inactive”; with `O=C(Nc1cccc(C(F)(F)F)c1)O[C@@H]1CO[C@H]2[C@@H]1OC[C@@H]2Nc1nccc(-c2ccc3c(c2)OCO3)n1`, 50.1 µM (active).
Take `O=C(Cc1cccc(F)c1)N1CC(CNC(=O)N2CCCC2)C2(CCOCC2)C1` (centres undefined): the Potency result was “inactive”.
Consider `COC(=O)N1CCN(C(=O)c2cccc(-c3ccccc3OC)c2)CC1`, for which the Potency is 63.1 µM (active).
The result for `COC[C@@H]1CN(C(=O)c2ccc3ncccc3c2)C[C@H]1c1nc(C)no1` reads “inactive”; that for `O=C1Nc2ccccc2CC12CCN(CC1CC1)C2` (centres undefined), “inactive”.
The result for `COc1cccc(CC(=O)NCCC2CCN(C(=O)Nc3ccc(C)cc3)CC2)c1` reads “inactive”.
With `Cc1ncsc1CCC(=O)N[C@@H]1COCC[C@@H]1Oc1cccc(F)c1` the entry was “inactive”.
Turning to `Cn1cc(CN2CCN(Cc3ccccc3)CC2)ccc1=O`, the Potency entry is “inactive”.
`COc1ccccc1-c1onc(C)c1C(=O)NCc1ccc(Cl)cc1`: the Potency entry was “inactive”.
`c1c[nH]c(CNC[C@H]2Cn3ccnc3CO2)n1`: the Potency entry is “inactive”.
On to `Cc1cc(C)n(CCC(=O)N[C@@H]2CN(S(C)(=O)=O)C[C@H]2CN(C)C)n1`, for which the Potency entry was “inactive”.
The result for `CCS(=O)(=O)N1CC(F)(F)C[C@H]1c1nc(C2CC2)no1` reads “inactive”; that for `Fc1ccc(Nc2nc(-c3ccccc3F)no2)cc1`, 39.8 µM (active).
With `Cc1ccc(OCc2nc(C3CCN(C(=O)c4noc(C)c4CN4CCCCC4)CC3)no2)cc1`, the Potency was 31.6 µM (active).
For the compound `Cc1nn(-c2ccccc2)c2c1C(C(C)C)N(C1CCN(C(=O)c3ccc(Cl)nc3)CC1)C2=O` (centres undefined), the Potency result is “inactive”.
With `CCc1ocnc1C(=O)NC1CC(c2cc(N3CCC(O)C3)ncn2)C1` (centres undefined) the entry was “inactive”; with `CC(C)Cc1ccc(CN2CCC3(CC2)Cc2ccccc2CNC3=O)cc1`, 22.4 µM (active).
The result for `COc1ccc(CN2C[C@H](O)C[C@H]2c2nc(-c3ccc4c(c3)OCO4)no2)c(OC)c1OC` reads “inactive”; that for `COc1ccc(-c2nc(C(C)C)nc3c2CCN(C(=O)Cc2ccccn2)CC3)cc1`, “inactive”.
Turning to `CCOc1ccccc1C(=O)N1Cc2cnc(Cc3ccc(OC)cc3)nc2C1`, the Potency result is “inactive”.
The result for `O=C(C1CCCO1)N1CCC2(CC1)NCCc1c2[nH]c2ccccc12` (centres undefined) reads “inactive”; that for `CCOc1ccc(CN2CCN(CC(N)=O)CC2CCO)cc1` (centres undefined), “inactive”; that for `COc1cccc(C(=O)N2CCN(c3nccc(Nc4ccccc4OC)n3)CC2)c1`, “inactive”.
Regarding `COc1ccc(CC(=O)N2CCC(Cc3nc(C(C)C)no3)CC2)cc1Cl`, the Potency result is “inactive”.
Regarding `CC1=C[C@@H](CNC(=O)CC2(CC(=O)O)CCCC2)[C@H](C(C)C)C[C@H]1Cc1nc2c(C)cccc2[nH]1`, the Potency entry was “inactive”.
With `CNC(=O)[C@@H]1CN(C(=O)c2ccc(F)c(Cl)c2)C[C@H]1CO` the entry was “inactive”; with `O=C(NCc1cccs1)c1nc(-c2cc(Cl)cc(Cl)c2)c2ccccn12`, “inactive”.
With `COc1ccc(OCC2CN(Cc3cccc(F)c3)[S+](=O)([O-])c3cccnc3O2)cc1` (centres undefined) the figure was 28.2 µM (active).
Consider `O=C(NCc1ccccc1)[C@@H]1Cc2nc[nH]c2CN1Cc1cccc(OC(F)(F)F)c1`, for which the Potency was 70.8 µM (active).
For `CC(=O)N1CCOc2ccc(CCC(=O)NCc3nc4ccccc4n3C)cc2C1`, the Potency entry is “inactive”.
As for `CCNC(=O)[C@@H]1CCCN1[C@@H](C(=O)NC)c1ccccc1OC`, the Potency result is “inactive”.
Regarding `Cc1cc(C(=O)N2CCC(N3C(=O)C(OCC4CC4)C34CCOCC4)CC2)nn1C` (centres undefined), the Potency entry is “inactive”.
The result for `Cc1nn(-c2ccccc2)c2c1C(C(C)C)N(C1CN(C(=O)c3ccc(Cl)nc3)C1)C2=O` (centres undefined) reads “inactive”.
The result for `O=C(NC1CC1)[C@@H]1C[C@H](Oc2ccccc2)CN1C(=O)CN1CCCCCC1` reads “inactive”.
As for `CC(C)NC(=O)C1CCc2nnc(CNC(=O)c3ccc(Cl)cc3Cl)n21` (centres undefined), the Potency entry was “inactive”.
The result for `COc1ccc(CN2CCN3C(=O)N(c4ccccc4)C[C@H]3C2)cn1` reads “inactive”; that for `O=C(Cc1cccnc1)N1CCCC(c2nc(CCOCC3CCCC3)no2)C1` (centres undefined), “inactive”.
With `COc1ccc([C@@H](NC(=O)Cc2c(F)cccc2Cl)C2CC(O)C2)cn1` (some centres undefined) the entry was “inactive”; with `CN(CCc1cn[nH]c1)c1ccc(-c2nc(-c3ccccc3F)no2)cn1`, 31.6 µM (active); with `COCCC1(NS(C)(=O)=O)CCN(C(=O)c2ccc(C#N)cc2)CC1`, “inactive”.
The result for `CCc1nncn1C1CCN(S(=O)(=O)c2cc(F)ccc2OC)CC1` reads “inactive”; that for `CCOc1ccc2c(n1)CCN(C(=O)c1nccn1C)C2`, “inactive”; that for `COc1ccc(CNC(=O)[C@@H]2Cc3cn(Cc4ccncc4)c4cccc(c34)[C@H](CC(C)C)N2)cc1`, 39.8 µM (active).
In the case of `CCn1ccc(C(=O)N2CCCN(S(=O)(=O)c3ccccc3)CCC(=O)NCC2)n1`, the Potency result was “inactive”.
With `CN1C(=O)CCC2(CNC(=O)C3CCC3)CCC=C12` (centres undefined) the entry was “inactive”; with `CCOc1ccccc1NC(=O)CN1C(=O)C(c2ccccc2)=NC12CCCC2`, 79.4 µM (active).
`COC(=O)N1CCC2(CC1)C(=NC1CCCC1)NC(=O)N2c1cc(F)cc(F)c1`: the Potency result is “inactive”.
Turning to `Cc1ccc(C)c2c(=O)cc(CN3CCN(CCn4cncn4)CC3)[nH]c12`, the Potency entry was “inactive”.
The result for `NCc1ccccc1-c1ccc(F)cc1` reads “inactive”; that for `CN1C(=O)c2cccn2CC1C(=O)Nc1ccc(F)cc1F` (centres undefined), “inactive”; that for `CCNC(=O)O[C@@H]1CO[C@H]2[C@@H]1OC[C@@H]2NC(=O)c1cccc(C(=O)OC)c1`, “inactive”.
Consider `Cn1nccc1CN1CCC(N2Cc3ccccc3C2=O)CC1`, for which the Potency entry is “inactive”.
Regarding `CN1c2cc(C(=O)Nc3ccc(Cl)cc3)ccc2C(=O)N2CCCCCC21` (centres undefined), the Potency is 35.5 µM (active).
With `O=C(Cc1cccnc1)NC1CC(=O)N(Cc2cccc3ccccc23)C1` (centres undefined) the entry was “inactive”.
With `Cc1ccc(CN[C@@H]2CO[C@H](CNC(=O)N3CCOCC3)[C@H]2O)cc1` the entry was “inactive”; with `O=C(CCn1ccn2nc3c(c2c1=O)CCCC3)Nc1ccc(Cl)c(C(F)(F)F)c1`, 44.7 µM (active).
On to `COc1ccccc1-n1c(=O)c(C(=O)N2CCN([S+](=O)([O-])c3cccs3)CC2)nc2cccnc21`, for which the Potency result is “inactive”.
For the compound `O=C(C1CCC1)N1CCC(Cc2nc(-c3cccnc3)n[nH]2)C1` (centres undefined), the Potency entry is “inactive”.
With `O=c1n(CCN2CCN([S+](=O)([O-])c3cccs3)CC2)nc2n1CCCC2` the entry was “inactive”.
The result for `COC(=O)c1cccc2nc([C@H]3CCN(Cc4ccccc4)C3)oc12` reads 79.4 µM (active); that for `CC(C)(C)c1ccnc(N[C@H]2CO[C@H]3[C@@H]2OC[C@@H]3NC(=O)CC2(CC(=O)O)CCCC2)n1`, “inactive”.
With `O=C(O)CCC(=O)N1CCOC2(CCN(C(=O)c3ccccc3)CC2)C1` the entry was “inactive”; with `C=CCNC(=O)C(NC(=O)c1cccc(OC)c1)C1CCN(C(=O)c2ccccc2F)CC1` (centres undefined), “inactive”.
With `O=C(NCCCn1cccn1)C1CCCCc2nnc(-c3ccccc3)n21` (centres undefined), the Potency entry is “inactive”.
With `Cn1c(CNC(=O)Cn2nc3c(cc2=O)CCCC3)nc2ccccc21` the entry was “inactive”.
The result for `NS(=O)(=O)c1ccc(F)c(C(=O)NCc2noc(-c3ccco3)n2)c1` reads “inactive”; that for `Cc1ccc2c(n1)N(C)[C@H](CO)CCN(Cc1ccccc1C)C2`, 89.1 µM (active); that for `O=C(CCC[C@@H]1[C@H]2CCCN3CCC[C@@H](CN1C(=O)c1cccnc1)[C@@H]23)NCCCc1ccccc1`, “inactive”.
With `Cc1ccc(-c2cccc(CN3CCCC(NC(=O)c4ccc(C(F)(F)F)cc4)C3)c2)cc1Cl` (centres undefined) the entry was “inactive”; with `O=C(c1ccc2c(c1)OCO2)N1CCN(c2ccc(Cl)nn2)C(=O)C1`, “inactive”.
In the case of `COCCOCc1nc(C2CCN(C(=O)c3ccncc3)CC2)no1`, the Potency entry is “inactive”.
Take `CCOc1ncccc1C(=O)N1CCN(Cc2ccccc2)CC(O)C1` (centres undefined): the Potency entry is “inactive”.
As for `O=C(NC1CCc2nnc(C3CC3)n2CC1)c1ccco1` (centres undefined), the Potency result is “inactive”.
As to `O=C(NC1CCCN(CCn2nc3n(c2=O)CCCC3)C1)c1ccc(F)cc1` (centres undefined), the Potency result was “inactive”.
The result for `CCOc1ccccc1C(=O)N1CCC(Oc2ncccc2C(=O)N(C)C)C1` (centres undefined) reads “inactive”; that for `CC(=O)N[C@@H]1CN(Cc2cn[nH]c2-c2ccc(F)cc2)C[C@H]1CO`, “inactive”.
With `Cc1ccc(C(=O)N2CCC(c3nn(-c4ccccc4)c(=O)[nH]3)CC2)cc1` the entry was “inactive”; with `Cc1ccc(C)c(CNC(=O)c2ccc3c(c2)N(S(=O)(=O)c2ccccc2)CC3)c1`, “inactive”; with `O=C(c1ccccc1)N1CCN(C(=O)c2nc3cccnc3n(C3CC3)c2=O)CC1`, “inactive”.
For the compound `COc1ccc(-n2c(=O)c(C(=O)NCC3CC3)nc3cccnc32)cc1`, the Potency entry was “inactive”.
The result for `Cc1ccc(CCN2CCCCC23Cc2ccccc2CN(C(=O)CCCC(=O)O)C3)cc1` (centres undefined) reads “inactive”.
In the case of `Cc1nc(N2CCC(NCCNc3ccncc3C)CC2)c2ccsc2n1`, the Potency was 35.5 µM (active).
For the compound `CNC(=O)[C@@H]1CN(Cc2ccncc2)C[C@H]1COC`, the Potency result is “inactive”.
As for `COc1cc(CNCc2ccc(C)c(F)c2F)ccc1OCC(O)CN1CCC(O)CC1` (centres undefined), the Potency was 17.8 µM (active).
As to `Cc1noc(C)c1-c1cc(-c2cncnc2)cn2cncc12`, the Potency result is “inactive”.
With `CC1(C)[C@H](Cc2cc(-c3ccccc3)on2)C[C@@H]1NS(C)(=O)=O`, the Potency is 89.1 µM (active).
Turning to `COC(=O)c1n[nH]c2c1CN(C(=O)[C@H]1CCC[C@@H](O)C1)CC2`, the Potency entry is “inactive”.
